A selection: hits, their analogues and other compounds. The true share with any hit is near 20%.
CHX counter: counter-screen for Shiga toxin inhibitors: cycloheximide protein synthesis inhibition | cell reporter, cycloheximide protein synthesis inhibition counterscreen | max response, % | hit rate 12% among 300,000 | AID 2314; in the data active means max response mostly above about 13%, no sharp cut-off; inactive means mostly below about 14%; further: read at 38.3 µM for the half of the compounds with a filed dose; 0% is about no effect
Shiga inhibitor: inhibitors of Shiga toxin in Vero cells; inhibition, % at 38.7 µM; Vero cells, Shiga toxin protein synthesis inhibition reporter; hit rate 9.2% among 290,000; in the data active means inhibition mostly above about 28%, no sharp cut-off; inactive means mostly below about 43%; further: 0% is about no effect
HCMV antiviral: blocks human cytomegalovirus replication; HFF cells, HCMV-luciferase reporter, 72 h; active compounds read low; hit rate 4.5% among 410,000; activity change, negative = inhibition, % at 57.5 µM; in the data active means activity change below about -60%; inconclusive means no clear call, values can overlap the other calls; inactive means above about -39%; further: on the % scale 0 is the no-effect control and ±100 the full control effect
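Steps: HFFs plated, 16 h 37C; compounds added; HCMV-luciferase added to MOI 1 PFU/cell; 72 h 37C; OneGlo reagent, 5 min room temperature; luminescence read, normalized to controls.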
Pf growth 48h: P. falciparum growth inhibition at 48 hours (one generation). Potency, µM (top dose mostly 28.7 µM), inactives show at the top dose activity change, negative = inhibition, actives largely listed as inhibitors. P. falciparum luciferase growth in erythrocytes, 48 h. hit rate 5.9% among 310,000; further: potency means the concentration at half of the fitted maximal effect; on the % scale 0 is the no-effect control and ±100 the full control effect
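Firefly luciferase activity from engineered P. falciparum reports growth; inhibitors lower the luminescent signal. Cultures contained 2% hematocrit erythrocytes at 0.1% final parasitemia.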
Pf growth 96h: inhibits malaria parasite growth, 96 h; P. falciparum luciferase reporter growth, 96 h; Potency, µM (series often up to 28.7 µM), for inactives: at the top dose activity change, negative = inhibition, hits mostly inhibitors; hit rate 6.9% among 320,000; further: potency means the concentration at half of the fitted maximal effect; on the % scale 0 is the no-effect control and ±100 the full control effect
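96 h incubation, 37 C, 5% CO2, of luciferase-reporter P. falciparum-infected RBCs (2% hematocrit, 0.05% parasitemia final) with test compounds; endpoint luminescence.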
* marks the source's active call; other numbers are inactive results; i = inactive; ? = inconclusive; . = no result shown; ! = a repeat was not active. Unless noted, the call rests on the fitted dose curve; in most records, active means well fitted inhibition curve with a large enough effect; inconclusive means small, poorly fitted or top-dose-only effect, or another doubt; inactive means no such curve, though single readings can be large or run the other way.

SMILES | CHX counter | Shiga inhibitor | HCMV antiviral | Pf growth 48h | Pf growth 96h
CCc1ccc(OCC(=O)NC(NC(=S)Nc2ccc(C)cc2C)C(Cl)(Cl)Cl)cc1 (centres undefined) | -6 | -24 | -64* | ? | ?
CC1CCN(C(=O)Cn2cnc3c(cnn3C(C)(C)C)c2=O)CC1 | 56* | 93* | 11 | 194% | i
CC(C)(C)c1cc(C=C(C#N)C#N)cc(C(C)(C)C)c1O | . | . | -100* | 2.6µM* | 1.5µM*
Cc1ccc(NNC(=O)c2cc(C(C)(C)C)nn2Cc2ccccc2)cc1 | 9 | 22 | -17 | ? | ?
N#C/C(=C\Nc1ccc2c(c1)OCCO2)c1nc(-c2ccccc2)cs1 | -3 | -7 | -9 | 28% | 50%
N#Cc1c(/N=C/c2ccc(-c3ccccc3C(=O)O)o2)sc2c1CCCC2 | 60* | 111* | 8 | . | -3%
N#C/C(=C\Nc1ccc2c(c1)OCCO2)c1nc2ccccc2[nH]1 | 60* | 83 | 40 | ? | .
COC(=O)c1sccc1S(=O)(=O)N(CC(=O)Nc1cc(F)ccc1F)c1ccc(C)c(C)c1 | . | . | 9 | . | .
O=C(CSc1ccc(-c2nc3ccccc3[nH]2)cn1)Nc1ccc2c(c1)OCCO2 | 18* | 16 | . | 35% | -25%
Cc1csc(N(C(=O)c2ccccc2F)c2ccccc2)n1 | 11 | -3 | ? | -22% | 3%
O=C(NCc1ccccc1Cl)c1cnc2sc(N3CCOCC3)nn2c1=O | . | . | 6 | . | .
Cc1ccc(OCC(=O)N/N=C/c2ccco2)cc1 | 9 | 22 | -1 | . | -6%
CCN(CC)S(=O)(=O)c1ccc2[nH]c(=O)cc(C(=O)NCc3ccccc3)c2c1 | -4 | -2 | 1 | 10% | 20%
COC(=O)c1nnn(-c2ccsc2C(=O)OC)c1C(=O)OC | -3 | -12 | -36 | 13% | 0%
CCOC(=O)c1c(C)n(C)c2c(C)cc(O)c(OC(=O)CC)c12 | -3 | -7 | -29 | 9% | ?
O=C(N/N=C/c1ccc([N+](=O)[O-])cc1)c1cccs1 | 34* | 31 | 26 | 48% | 0%
CCOP(=O)(OCC)c1nc(/C=C/c2ccccc2)oc1NCc1ccc(OC)cc1 | 3 | 16 | -32 | . | ?
Cc1ccccc1OCc1nnc(SCC(=O)NCc2ccccc2)n1C | -3 | -11 | 1 | -18% | .
COc1ccc(NC(=O)c2cc(-c3ccccc3O)no2)cc1 | . | . | 18 | . | .
CCOC(=O)c1oc2ccccc2c1NC(=O)c1ccco1 | 14 | 15 | ? | 18% | -25%
CC(C)C(=O)Nc1cccc(C(=O)Nc2nnc(C(F)(F)F)s2)c1 | . | . | 0 | . | .
COc1ccccc1NC(=S)N(Cc1ccco1)Cc1cc2cc(C)cc(C)c2[nH]c1=O | -3 | -5 | ? | 3.3µM* | -17%
CN=C1SC(CC(=O)NCCc2ccc(OC)c(OC)c2)C(=O)N1C (centres undefined) | -7 | 31 | -64*! | 9% | 34%
Cc1ccc(CCN2CC(C(=O)NC3CCCC3)CC2=O)cc1 (centres undefined) | -2 | -3 | 5 | 26% | -2%
CCCOc1cccc(-c2nc3ccccc3c(=O)o2)c1 | 51* | 79* | 63 | 66% | ?
SMILES | CHX counter | Shiga inhibitor | HCMV antiviral | Pf growth 48h | Pf growth 96h
COc1ccc([C@H]2CC(=O)c3c(O)cc(O)cc3O2)cc1O | 23* | 57 | 19 | 2% | 46%
Cc1ccc(-n2c(CNCc3ccc(F)cc3)nc3ccccc3c2=O)cc1 | 15* | 14 | 22 | ? | ?
Cc1ccc(C(=O)/C=C/c2ccc3c(c2)OCCO3)c(O)c1 | 40* | 86* | 56 | 231% | 201%
O=C(Cn1nc(C(=O)O)c2ccccc2c1=O)Nc1cccc(Br)c1 | -1 | 23 | 5 | 5% | 31%
Cc1cccc(C(=O)Nc2nnc(Cc3ccccc3)s2)c1 | 9.3* | 8 | 96 | ? | 10µM*
O=C(O)COc1ccc(/C=N/n2c(COc3ccccc3)nc3ccccc3c2=O)cc1 | 23 | 40 | -1 | 37% | -12%
Cn1c(NC(=O)C[n+]2cc(-c3ccccc3)n3c2CCC3)cc(=O)n(C)c1=O | -4 | -2 | 12 | 2.6µM* | 0.83µM*
N#CC(C#N)=Cc1ccc(O)c(O)c1 | . | . | 30 | ? | ?
CCCCN1C(=O)C(=O)N(CC(=O)N2N=C3/C(=C/c4ccco4)CCCC3C2c2ccco2)C1=O (centres undefined) | 20* | 49* | -9 | 60% | 76%
O=[N+]([O-])c1ccccc1CSc1ccccn1 | 11 | 53* | 56 | 50% | 23%
O=C(N/N=C/c1ccc(O)c(O)c1)NC12CC3CC(CC(C3)C1)C2 | 3 | 5 | -18 | -20% | 7%
Nc1ccc(C(=O)Nc2ccc(NC(=O)c3ccco3)c(O)c2)cc1 | 16 | 24 | ? | 39% | 11%

Screens as filed in PubChem.
